Results from the supplement of paper PMC4022240.
± gives the standard deviation.

Experiments:
Experiment in all cases: peptide microarray binding signal (635 nm), min-max normalized on array (fraction of array maximum); higher = stronger binding
Details in all cases: peptide region: H2B 7-19
[1] = target: T1, HaloTag-ATRX ADD domain (163-292)
T1 chain: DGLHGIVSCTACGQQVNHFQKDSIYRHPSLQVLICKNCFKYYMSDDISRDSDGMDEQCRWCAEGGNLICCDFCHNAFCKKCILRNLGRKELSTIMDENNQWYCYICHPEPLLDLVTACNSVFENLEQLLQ
Experimental: (§1)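 Histone 13-mer peptides were synthesized as cellulose conjugates with a C-terminal 20-atom PEG linker and printed in triplicate on nitrocellulose. The sequence given is the unmodified backbone; PTMs (Kme1/2/3, Kac, Sph/Tph, Rme/Rme2a/Rme2s, Rcit) are listed in the label and the 'peptide modifications' condition. Slides were probed at 4 °C for 1 h with biotin-labelled (HQ)5-HaloTag reader fusions (ATRX-ADD, ING2-PHD) then streptavidin-Alexa647, or with rabbit histone antibodies then anti-rabbit Alexa647. The mean 635 nm signal of the triplicate spots was scaled 0-1 between the lowest and highest values on each array.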

[2] = target: HaloTag-ING2 PHD (mouse Ing2 200-280)
Experimental: as §1

[3] = target: anti-H3K4me3 antibody ab8580
Experimental: as §1

[4] = target: anti-H3K9me3 antibody ab8898
Experimental: as §1

[5] = peptide modifications: H2BK12ac H2BS14ph H2BK15ac H2BK16ac, binder concentration: 1:2,000 dilution
[6] = peptide modifications: H2BK12ac H2BS14ph H2BK15ac H2BK16ac, binder concentration: 1:10,000 dilution
[7] = peptide modifications: H2BK11ac H2BK15ac H2BK16ac, binder concentration: 1:2,000 dilution
[8] = peptide modifications: H2BK11ac H2BK15ac H2BK16ac, binder concentration: 1:10,000 dilution
[9] = peptide modifications: H2BK11ac H2BK15ac, binder concentration: 1:2,000 dilution
[10] = peptide modifications: H2BK11ac H2BK15ac, binder concentration: 1:10,000 dilution
[11] = peptide modifications: H2BK12ac, binder concentration: 1:2,000 dilution
[12] = peptide modifications: H2BK12ac, binder concentration: 1:10,000 dilution
[13] = peptide modifications: H2BK11ac H2BS14ph H2BK15ac H2BK16ac, binder concentration: 1:2,000 dilution
[14] = peptide modifications: H2BK11ac H2BS14ph H2BK15ac H2BK16ac, binder concentration: 1:10,000 dilution
[15] = peptide modifications: H2BK15ac, binder concentration: 1:2,000 dilution
[16] = peptide modifications: H2BK15ac, binder concentration: 1:10,000 dilution
[17] = peptide modifications: H2BK12ac H2BS14ph H2BK16ac, binder concentration: 1:2,000 dilution
[18] = peptide modifications: H2BK12ac H2BS14ph H2BK16ac, binder concentration: 1:10,000 dilution
[19] = peptide modifications: H2BK11ac, binder concentration: 1:2,000 dilution
[20] = peptide modifications: H2BK11ac, binder concentration: 1:10,000 dilution
[21] = peptide modifications: H2BK16ac, binder concentration: 1:2,000 dilution
[22] = peptide modifications: H2BK16ac, binder concentration: 1:10,000 dilution
[23] = peptide modifications: H2BK15ac H2BK16ac, binder concentration: 1:2,000 dilution
[24] = peptide modifications: H2BK15ac H2BK16ac, binder concentration: 1:10,000 dilution

APAPKKGSKKAVT [H2B 7-19 A P A P K Kac G Sph Kac Kac A V T] was tested, and the “peptide microarray binding signal” value ([1]; peptide modifications: H2BK12ac H2BS14ph H2BK15ac H2BK16ac, binder concentration: 50 nM) was 0.00257 ± 9.2e-05, the “peptide microarray binding signal” value ([1]; peptide modifications: H2BK12ac H2BS14ph H2BK15ac H2BK16ac, binder concentration: 500 nM) was 0.00224 ± 5e-05 and the “peptide microarray binding signal” value ([2]; peptide modifications: H2BK12ac H2BS14ph H2BK15ac H2BK16ac, binder concentration: 10 nM) was 0.005013 ± 2.5e-05. The “peptide microarray binding signal” value ([2]; peptide modifications: H2BK12ac H2BS14ph H2BK15ac H2BK16ac, binder concentration: 100 nM) was 0.00213 ± 9.1e-05, the “peptide microarray binding signal” value [3, 5] was 0.000793 ± 0.00015 and the “peptide microarray binding signal” value [3, 6] was 0.000799 ± 8.3e-06. For the same binder, the “peptide microarray binding signal” value [4, 5] was 0.000423 ± 8.2e-06 and the “peptide microarray binding signal” value [4, 6] was 0.0011 ± 4e-05.

For APAPKKGSKKAVT [H2B 7-19 A P A P Kac K G S Kac Kac A V T], the “peptide microarray binding signal” value ([1]; peptide modifications: H2BK11ac H2BK15ac H2BK16ac, binder concentration: 50 nM) was 0.005642 ± 4e-05, the “peptide microarray binding signal” value ([1]; peptide modifications: H2BK11ac H2BK15ac H2BK16ac, binder concentration: 500 nM) was 0.0203 ± 0.002 and the “peptide microarray binding signal” value ([2]; peptide modifications: H2BK11ac H2BK15ac H2BK16ac, binder concentration: 10 nM) was 0.00776 ± 0.00056. The “peptide microarray binding signal” value ([2]; peptide modifications: H2BK11ac H2BK15ac H2BK16ac, binder concentration: 100 nM) was 0.0162 ± 0.0017, the “peptide microarray binding signal” value [3, 7] was 0.0139 ± 0.0047 and the “peptide microarray binding signal” value [3, 8] was 0.00245 ± 0.0001. For the same binder, the “peptide microarray binding signal” value [4, 7] was 0.00378 ± 0.00028 and the “peptide microarray binding signal” value [4, 8] was 0.00254 ± 0.0001.

For APAPKKGSKKAVT [H2B 7-19 A P A P Kac K G S Kac K A V T], the “peptide microarray binding signal” value ([1]; peptide modifications: H2BK11ac H2BK15ac, binder concentration: 50 nM) was 0.00295 ± 3.3e-05, the “peptide microarray binding signal” value ([1]; peptide modifications: H2BK11ac H2BK15ac, binder concentration: 500 nM) was 0.00457 ± 5.4e-05 and the “peptide microarray binding signal” value ([2]; peptide modifications: H2BK11ac H2BK15ac, binder concentration: 10 nM) was 0.00686 ± 0.00014. For the same binder, the “peptide microarray binding signal” value ([2]; peptide modifications: H2BK11ac H2BK15ac, binder concentration: 100 nM) was 0.0056 ± 0.00049, the “peptide microarray binding signal” value [3, 9] was 0.00319 ± 0.0012 and the “peptide microarray binding signal” value [3, 10] was 0.000913 ± 2.8e-05. The “peptide microarray binding signal” value [4, 9] was 0.00104 ± 1.4e-05 and the “peptide microarray binding signal” value [4, 10] was 0.0015 ± 4.4e-05.

APAPKKGSKKAVT [H2B 7-19 A P A P K Kac G S K K A V T] was tested, and the “peptide microarray binding signal” value ([1]; peptide modifications: H2BK12ac, binder concentration: 50 nM) was 0.00335 ± 0.0001, the “peptide microarray binding signal” value ([1]; peptide modifications: H2BK12ac, binder concentration: 500 nM) was 0.0041 ± 0.00068 and the “peptide microarray binding signal” value ([2]; peptide modifications: H2BK12ac, binder concentration: 10 nM) was 0.00471 ± 0.00015. For the same binder, the “peptide microarray binding signal” value ([2]; peptide modifications: H2BK12ac, binder concentration: 100 nM) was 0.00737 ± 0.00077, the “peptide microarray binding signal” value [3, 11] was 0.000208 ± 4.5e-06 and the “peptide microarray binding signal” value [3, 12] was 0.000799 ± 1.7e-05. The “peptide microarray binding signal” value [4, 11] was 0.00116 ± 0.00021 and the “peptide microarray binding signal” value [4, 12] was 0.00213 ± 0.00019.

For APAPKKGSKKAVT [H2B 7-19 A P A P Kac K G Sph Kac Kac A V T], the “peptide microarray binding signal” value ([1]; peptide modifications: H2BK11ac H2BS14ph H2BK15ac H2BK16ac, binder concentration: 50 nM) was 0.00323 ± 0.00013, the “peptide microarray binding signal” value ([1]; peptide modifications: H2BK11ac H2BS14ph H2BK15ac H2BK16ac, binder concentration: 500 nM) was 0.00167 ± 0.00033 and the “peptide microarray binding signal” value ([2]; peptide modifications: H2BK11ac H2BS14ph H2BK15ac H2BK16ac, binder concentration: 10 nM) was 0.00388 ± 8.9e-05. For the same binder, the “peptide microarray binding signal” value ([2]; peptide modifications: H2BK11ac H2BS14ph H2BK15ac H2BK16ac, binder concentration: 100 nM) was 0.00269 ± 0.00017, the “peptide microarray binding signal” value [3, 13] was 0.000245 ± 1e-05 and the “peptide microarray binding signal” value [3, 14] was 0.0012 ± 4.3e-05. For the same binder, the “peptide microarray binding signal” value [4, 13] was 0.000529 ± 1.3e-05 and the “peptide microarray binding signal” value [4, 14] was 0.000865 ± 1.8e-05.

With APAPKKGSKKAVT [H2B 7-19 A P A P K K G S Kac K A V T] the “peptide microarray binding signal” value ([1]; peptide modifications: H2BK15ac, binder concentration: 50 nM) was 0.00238 ± 6.4e-05, the “peptide microarray binding signal” value ([1]; peptide modifications: H2BK15ac, binder concentration: 500 nM) was 0.00448 ± 0.00011 and the “peptide microarray binding signal” value ([2]; peptide modifications: H2BK15ac, binder concentration: 10 nM) was 0.00561 ± 0.00014. For the same binder, the “peptide microarray binding signal” value ([2]; peptide modifications: H2BK15ac, binder concentration: 100 nM) was 0.0039 ± 0.00027, the “peptide microarray binding signal” value [3, 15] was 0.00308 ± 0.00021 and the “peptide microarray binding signal” value [3, 16] was 0.000742. The “peptide microarray binding signal” value [4, 15] was 0.0006645 ± 5.9e-06 and the “peptide microarray binding signal” value [4, 16] was 0.000807.

In the case of APAPKKGSKKAVT [H2B 7-19 A P A P K Kac G Sph K Kac A V T], the “peptide microarray binding signal” value ([1]; peptide modifications: H2BK12ac H2BS14ph H2BK16ac, binder concentration: 50 nM) is reported as 0.00194 ± 3.1e-05, the “peptide microarray binding signal” value ([1]; peptide modifications: H2BK12ac H2BS14ph H2BK16ac, binder concentration: 500 nM) is reported as 0.00229 ± 3.3e-05 and the “peptide microarray binding signal” value ([2]; peptide modifications: H2BK12ac H2BS14ph H2BK16ac, binder concentration: 10 nM) is reported as 0.00358 ± 0.00017. The “peptide microarray binding signal” value ([2]; peptide modifications: H2BK12ac H2BS14ph H2BK16ac, binder concentration: 100 nM) was 0.00198 ± 0.00015, the “peptide microarray binding signal” value [3, 17] was 0.000831 ± 0.00011 and the “peptide microarray binding signal” value [3, 18] was 0.000628 ± 6.7e-06. For the same binder, the “peptide microarray binding signal” value [4, 17] was 0.000362 ± 6.3e-06 and the “peptide microarray binding signal” value [4, 18] was 0.00075 ± 1.6e-05.

For APAPKKGSKKAVT [H2B 7-19 A P A P Kac K G S K K A V T], the “peptide microarray binding signal” value ([1]; peptide modifications: H2BK11ac, binder concentration: 50 nM) was 0.00367 ± 0.00044, the “peptide microarray binding signal” value ([1]; peptide modifications: H2BK11ac, binder concentration: 500 nM) was 0.00667 ± 0.0024 and the “peptide microarray binding signal” value ([2]; peptide modifications: H2BK11ac, binder concentration: 10 nM) was 0.00227 ± 7.3e-05. For the same binder, the “peptide microarray binding signal” value ([2]; peptide modifications: H2BK11ac, binder concentration: 100 nM) was 0.00432 ± 0.00029, the “peptide microarray binding signal” value [3, 19] was 0.000264 ± 1.1e-05 and the “peptide microarray binding signal” value [3, 20] was 0.000628 ± 6.7e-06. The “peptide microarray binding signal” value [4, 19] was 0.000408 and the “peptide microarray binding signal” value [4, 20] was 0.000519 ± 5.6e-06.

With APAPKKGSKKAVT [H2B 7-19 A P A P K K G S K Kac A V T] the “peptide microarray binding signal” value ([1]; peptide modifications: H2BK16ac, binder concentration: 50 nM) was 0.00392 ± 4.6e-05, the “peptide microarray binding signal” value ([1]; peptide modifications: H2BK16ac, binder concentration: 500 nM) was 0.0109 ± 0.00096 and the “peptide microarray binding signal” value ([2]; peptide modifications: H2BK16ac, binder concentration: 10 nM) was 0.0037 ± 0.00013. For the same binder, the “peptide microarray binding signal” value ([2]; peptide modifications: H2BK16ac, binder concentration: 100 nM) was 0.00617 ± 0.00026, the “peptide microarray binding signal” value [3, 21] was 0.00417 ± 0.00052 and the “peptide microarray binding signal” value [3, 22] was 0.00097 ± 9.9e-06. For the same binder, the “peptide microarray binding signal” value [4, 21] was 0.000966 ± 4.4e-05 and the “peptide microarray binding signal” value [4, 22] was 0.00144 ± 7.5e-05.

With APAPKKGSKKAVT [H2B 7-19 A P A P K K G S Kac Kac A V T] the “peptide microarray binding signal” value ([1]; peptide modifications: H2BK15ac H2BK16ac, binder concentration: 50 nM) was 0.00539 ± 7.7e-05, the “peptide microarray binding signal” value ([1]; peptide modifications: H2BK15ac H2BK16ac, binder concentration: 500 nM) was 0.00995 ± 0.00033 and the “peptide microarray binding signal” value ([2]; peptide modifications: H2BK15ac H2BK16ac, binder concentration: 10 nM) was 0.0115 ± 0.00069. The “peptide microarray binding signal” value ([2]; peptide modifications: H2BK15ac H2BK16ac, binder concentration: 100 nM) was 0.0164 ± 0.004, the “peptide microarray binding signal” value [3, 23] was 0.00217 ± 0.0011 and the “peptide microarray binding signal” value [3, 24] was 0.00131 ± 5.7e-05. For the same binder, the “peptide microarray binding signal” value [4, 23] was 0.00133 ± 5.4e-05 and the “peptide microarray binding signal” value [4, 24] was 0.00185 ± 6.1e-05.
